# Compound activity deposited in PubChem by National Center for Advancing Translational Sciences (NCATS).
# Sampled rows, rich in hits. Any-hit rate of the full collection: about 1.8%.
# Vif-A3F inh = inhibitors of Vif-A3F interaction | HeLa A3F-eYFP + Vif (tagged APOBEC3F with the HIV-1 protein that degrades it), YFP fluorescence increase | Potency, µM (top dose mostly 46.1 µM), inactives show at the top dose activity, negative = active | hit rate 0.2% among 390,000; further: % of control where 0% means no effect; nearly all actives have a fitted effect of over 65% in size
#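 HeLa cells stably expressing Vif plus C-terminally eYFP-tagged A3F were seeded, incubated overnight at 37 deg C, dosed with compound, incubated overnight again at 37 deg C. Yellow fluorescence (Ex 488/Em 500-530) reported blocked Vif-mediated A3F-eYFP degradation.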
# TrxR1 substrate = rat thioredoxin reductase 1 substrate activity. O89049. purified TrxR1 substrate turnover, NADPH consumption readout. Potency, µM (doses to about 114 µM), without a hit: at the top dose activity change, negative = substrate turnover. hit rate 0.01% among 390,000. AID 588456; further: on the % scale 0 is the no-effect control and ±100 the full control effect; nearly all actives have a fitted effect of over 50% in size
#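 Rat TrxR1, dispensed at 90 nM, was prereduced with 400 uM NADPH (final) for 5 min at ~22 deg C, then incubated with compound 15 min before 400 uM selenite. A first-read NADPH fluorescence drop versus no-compound background flagged substrates.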
# Vif-A3G inh = inhibitors of Vif-APOBEC3G interaction; HeLa A3G-eYFP + Vif (tagged APOBEC3G with the HIV-1 protein that degrades it), YFP fluorescence, overnight; AID 602310; Potency, µM (series often up to 46.1 µM), without a hit: top-dose activity, negative = active, usual class: inhibitors; hit rate 0.076% among 410,000; Q9HC16; further: on the % scale 0 is the no-effect control and ±100 the full control effect; nearly all actives have a fitted effect of over 60% in size
#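 Read-out is eYFP fluorescence (Ex 488/Em 500-530) from Vif-expressing HeLa A3G-eYFP cells; more signal means A3G escaped Vif-mediated degradation. Cells plated overnight, compound pinned in, incubated overnight at 37 deg C.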
# TrxR1 inh = rat TrxR1 inhibition; Potency, µM (doses to about 114 µM), without a hit: at the highest dose activity change, negative = inhibition, usual class: inhibitors; O89049; recombinant rTrxR1, NADPH fluorescence consumption, selenite substrate; hit rate 1% among 390,000; further: on the % scale 0 is the no-effect control and ±100 the full control effect; nearly all actives have a fitted effect of over 65% in size
#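 Rat TrxR1 (90 nM in the dispensed reagent) was pre-reduced with 400 uM NADPH for 5 min at room temperature, then incubated with compound for 15 min. After 400 uM selenite was added, NADPH fluorescence (Ex 340/Em 450 nm) was followed for 8 min.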
# VDR inhibitor = blocks the human vitamin D receptor. VDR-SRC2-3 peptide fluorescence polarization, 2 h. Potency, µM, without a hit: max response, negative = inhibition, most hits filed as inhibitors. hit rate 0.93% among 400,000. P11473; further: on the % scale 0 is the no-effect control and ±100 the full control effect
# Target sequence (P11473 whole entry, looked up): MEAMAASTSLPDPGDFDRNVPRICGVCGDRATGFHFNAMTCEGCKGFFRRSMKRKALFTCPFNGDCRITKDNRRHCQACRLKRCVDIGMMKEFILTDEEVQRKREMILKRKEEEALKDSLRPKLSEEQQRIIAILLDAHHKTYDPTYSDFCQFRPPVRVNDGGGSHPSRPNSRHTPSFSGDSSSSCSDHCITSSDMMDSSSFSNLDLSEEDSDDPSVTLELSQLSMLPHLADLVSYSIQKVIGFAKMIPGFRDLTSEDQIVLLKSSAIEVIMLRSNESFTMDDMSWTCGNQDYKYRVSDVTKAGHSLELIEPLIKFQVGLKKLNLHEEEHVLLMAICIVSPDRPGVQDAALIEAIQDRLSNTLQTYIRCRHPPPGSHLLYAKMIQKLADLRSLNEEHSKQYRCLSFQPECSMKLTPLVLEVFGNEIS
#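 The screen uses fluorescence polarization to detect compounds that interfere with recruitment of the SRC2-3 coactivator peptide to VDR; plates are read after 2 h at room temperature.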
# VDR inh confirm = inhibits human vitamin D receptor, primary hit validation; hit rate 89% among 840; VDR-coactivator inhibition assay, qHTS confirmation; AID 602199; shares compounds with VDR inhibitor; Potency, µM, hits mostly inhibitors
# VDR FP = VDR (human) coactivator binding inhibition, fluorescein polarization; AID 602200; hit rate 48% among 840; shares compounds with VDR inhibitor; Potency, µM (highest dose often 57.1 µM), without a hit: at the highest dose activity change, negative = inhibition, actives largely listed as inhibitors; VDR-coactivator binding, fluorescein fluorescence polarization
# VDR bla reporter = VDR (human) inhibition, cell-based beta-lactamase validation | Potency, µM (highest dose often 46.1 µM), for inactives: at the top dose activity change, negative = inhibition, usual class: inhibitors | shares compounds with VDR inhibitor | hit rate 23% among 840 | VDR beta-lactamase reporter cells, FRET ratio; cells co-treated with VDR agonist LG190178 | AID 602202; further: on the % scale 0 is the no-effect control and ±100 the full control effect
# VDR viability = cell toxicity, VDR inhibitor hit counter-screen. shares compounds with VDR inhibitor. cytotoxicity counter-screen, cell viability, qHTS. Potency, µM (top dose mostly 48.3 µM), for inactives: top-dose activity change, negative = cytotoxicity, most hits filed as cytotoxic. hit rate 18% among 840;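 further: plate controls were DMSO for no effect and high-concentration cycloheximide for full effect; nearly all actives have a fitted effect of over 75% in size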
# An asterisk follows results filed as active; ? = inconclusive; nt = not tested or not shown; [ ] = dose if it differs, or a comment. The call rests on the fitted dose curve; in most records, active means well fitted curve in the direction sought with a large enough effect; inconclusive means small, poorly fitted or top-dose-only effect, or another doubt; inactive means no such curve, though single readings can be large; an effect the other way counts as inactive or inconclusive. Potency means the concentration at half of the fitted maximal effect.
SMILES,Vif-A3F inh,TrxR1 substrate,Vif-A3G inh,TrxR1 inh,VDR inhibitor,VDR inh confirm,VDR FP,VDR bla reporter,VDR viability
CN1C(=O)C(=Cc2ccccc2Oc2ccc(Cl)cc2)C(=O)N(C)C1=O,-7%,-2%,-20%,?,28µM*,17*,18µM*,18%,-3%
COc1cc(/C=C2\C(=O)NC(=O)N(c3ccccc3)C2=O)c([N+](=O)[O-])cc1OC,5%,7%[57.1 µM],-1%,7.1µM*,45µM*,27*,20µM*,53%,29%
CC(=O)Oc1ccc(Cl)c2cccnc12,nt,nt,nt,nt,4%,nt,nt,nt,nt
Cc1cc(N2CCCC2)ccc1C=C(C#N)C#N,?,5%[11.4 µM],?,15%[11.4 µM],?,nt,nt,nt,nt
CCOc1ccc(CCNC(=O)c2cc3c(-c4cccc(OC)c4)nn(C)c3s2)cc1OCC,2%,29%,-22%,37%,-9%,nt,nt,nt,nt
Cc1cccc(NC(=O)Oc2ccc(Cl)c3cccnc23)c1,?,nt,1%,nt,nt,nt,nt,nt,nt
C[C@H]1CC[C@@]2(NC1)O[C@@H]1C[C@H]3[C@@H]4CC[C@@H]5C[C@@H](O)CC[C@@]5(C)[C@@H]4CC[C@]3(C)[C@@H]1[C@@H]2C,nt,nt,nt,nt,0%,nt,nt,nt,nt
Cc1ccc(/C=C2\C(=O)NC(=O)N(CCc3ccc(F)cc3)C2=O)s1,-14%,8%,2%,-14%[57.1 µM],?,nt,nt,nt,nt
CC1O[C@@H](O[C@@H]2C(O)C[C@H](O[C@@H]3C(O)C[C@@H](OC4CC[C@@]5(C)C6CC[C@]7(C)C(C8=CC(=O)OC8)CC[C@@]7(O)C6CC[C@@H]5C4)OC3C)OC2C)CC(O)[C@H]1O (some centres not stated),nt,nt,nt,nt,1%,nt,nt,nt,nt
CN1CCc2cc(O)cc3c2C1Cc1ccc(O)c(O)c1-3 (configuration not stated),nt,nt,nt,?,-20%,nt,nt,nt,nt
O=[N+]([O-])c1cc(C(F)(F)F)c(Cl)c([N+](=O)[O-])c1Nc1ncc(C(F)(F)F)cc1Cl,nt,-7%,-17%,?,nt,nt,nt,nt,nt
O=C1C(=O)c2ccccc2-c2ccccc21,-1%,3.2µM*,-14%,10µM*,10µM*,6*,3.2µM*,3.7µM*,1.8µM*
COc1cccc(C2CC3C(=O)C=CC2N3Cc2ccccc2)c1 (configuration not stated),1%,-1%,-9%,-28%,?,18*,?,21µM*,17%
CC1CCN(C(CC(=O)c2ccccc2)C(=O)c2ccccc2)CC1 (configuration not stated),-13%,0%[2.29 µM],-16%,-94%[57.1 µM],25µM*,11*,?,?,?
CN1C(=O)NC(=O)/C(=C\C=C\c2ccccc2[N+](=O)[O-])C1=O,12%,-4%,?,-26%,11µM*,4.2*,?,?,-7%
CN1C(=O)/C(=C/c2ccc(Cl)s2)C(=O)NC1=S,?,5%,0%,8.9µM*,20µM*,6.7*,?,?,-11%
CCOC(=O)c1c(NS(=O)(=O)c2ccccc2)n(CCCOC)c2nc3ccccc3nc12,2%,277%,-16%,-33%,?,2.5*,2.2µM*,-8%,24%
CSc1ccc(C(=O)C2CCCN(Cc3cccnc3)C2)cc1 (configuration not stated),4%,6%[11.4 µM],1%,17%[11.4 µM],-6%,nt,nt,nt,nt
COc1ccc(-n2c(=S)[nH]c3c(sc(=S)n3-c3ccccc3)c2=O)c(OC)c1,-14%,12%[57.1 µM],-22%,-15%[57.1 µM],35µM*,3.4*,?,26%,20%
CCCCn1c(O)c(C(=O)/C=C/c2ccc3c(c2)OCO3)c(=O)[nH]c1=O,-28%,-13%[57.1 µM],3%,-18%[57.1 µM],?,11*,?,?,18%
COc1cc([N+](=O)[O-])cc([N+](=O)[O-])c1N,nt,-8%,3%,-14%,nt,nt,nt,nt,nt
CN1C[C@H](C(=O)NC2(C)OC3(O)[C@@H]4CCCN4C(=O)[C@H](Cc4ccccc4)N3C2=O)CC2c3cccc4[nH]cc(c34)C[C@H]21 (some centres not stated),-7%,-4%,-3%,9%,8%,nt,nt,nt,nt
O=C1NC(=S)NC(=O)C1=Cc1ccc(OCC(=O)N2CCCC2)cc1,1%,-3%,0%,5.6µM*,45µM*,13*,14µM*,21%,13%
CN1CCC(O)(c2cccs2)C(C(=O)c2cccs2)C1 (configuration not stated),7%,1%[11.4 µM],-14%,?,?,20*,25µM*,?,?
COCCNC(=O)c1c(N)n(CCC(C)C)c2nc3ccccc3nc12,2%,106%,-9%,-4%,?,nt,nt,nt,nt
SMILES,Vif-A3F inh,TrxR1 substrate,Vif-A3G inh,TrxR1 inh,VDR inhibitor,VDR inh confirm,VDR FP,VDR bla reporter,VDR viability
C/C(=C\c1ccc(N(C)C)cc1)[N+](=O)[O-],0%,-7%,?,?,20µM*,6.7*,?,-134%,?
[Cl][In]([Cl])[Cl],nt,6%,1%,12%,20%,nt,nt,nt,nt
CCOC(=O)c1c(N)n(CCCOC(=O)c2ccco2)c2nc3ccccc3nc12,7%,133%[57.1 µM],-13%,-40%,-9%,nt,nt,nt,nt
C[C@@H](NC(=O)[C@@H](N)Cc1ccc(O)cc1)C(=O)NCC(=O)N(C)[C@@H](Cc1ccccc1)C(=O)NCCO,nt,nt,nt,nt,13%,nt,nt,nt,nt
O=C1NC(=O)C(=Cc2ccc(-c3ccc(S(=O)(=O)N4CCOCC4)cc3)o2)C(=O)N1,?,4%,3%,?,22µM*,19*,?,34%,-9%
Cc1nn(Cc2ccccc2)c(C)c1C=C1C(=O)NC(=S)NC1=O,3%,-4%,-3%,8.9µM*,25µM*,9.5*,?,?,-4%
CC[C@H](C)[C@H](NC(=O)[C@@H](N)Cc1ccc(O)cc1)C(=O)NCC(=O)N[C@@H](CO)C(=O)N[C@@H](CCCN=C(N)N)C(N)=O,nt,nt,nt,nt,9%,nt,nt,nt,nt
C=CCN1C(=O)/C(=C/c2ccc(Br)s2)C(=O)NC1=S,?,-2%,?,6.3µM*,20µM*,4.2*,39%,?,-28%
COc1ccccc1N1C(=O)NC(=O)/C(=C/c2ccc3c(c2)Cc2ccccc2-3)C1=O,1%,8%,-15%,?,?,nt,nt,nt,nt
CN(C)c1ccc(/C=C/[N+](=O)[O-])cc1,?,1%,-7%,-12%,?,?,86%,0%,5%
COc1ccc(C(=O)Nc2ccc3c(c2)N(C)C(=O)c2ccccc2S3)cc1OC,-15%,-6%[57.1 µM],?,3%[57.1 µM],13%,nt,nt,nt,nt
